Experimental data from paper PMC4336329 (PLoS ONE, 2015).
The campaign covered roughly 310,000 compounds. About 14,000 (4.5%) showed an effect of 50% or more. The effect is printed as a negative number. What follows is part of a selection rich in strong results, with near analogues and random picks from the rest.

The molecules below were run against human ether-à-go-go-related gene (hERG) potassium channel (human, UniProt Q12809) (assay: primary screen, population patch clamp on CHO cells stably expressing hERG; higher = less effect of the substance).
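Note: peak tail current of the secondary pulse compared with the same well before compound.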

Sequence of human ether-à-go-go-related gene (hERG) potassium channel (Q12809 whole entry, looked up): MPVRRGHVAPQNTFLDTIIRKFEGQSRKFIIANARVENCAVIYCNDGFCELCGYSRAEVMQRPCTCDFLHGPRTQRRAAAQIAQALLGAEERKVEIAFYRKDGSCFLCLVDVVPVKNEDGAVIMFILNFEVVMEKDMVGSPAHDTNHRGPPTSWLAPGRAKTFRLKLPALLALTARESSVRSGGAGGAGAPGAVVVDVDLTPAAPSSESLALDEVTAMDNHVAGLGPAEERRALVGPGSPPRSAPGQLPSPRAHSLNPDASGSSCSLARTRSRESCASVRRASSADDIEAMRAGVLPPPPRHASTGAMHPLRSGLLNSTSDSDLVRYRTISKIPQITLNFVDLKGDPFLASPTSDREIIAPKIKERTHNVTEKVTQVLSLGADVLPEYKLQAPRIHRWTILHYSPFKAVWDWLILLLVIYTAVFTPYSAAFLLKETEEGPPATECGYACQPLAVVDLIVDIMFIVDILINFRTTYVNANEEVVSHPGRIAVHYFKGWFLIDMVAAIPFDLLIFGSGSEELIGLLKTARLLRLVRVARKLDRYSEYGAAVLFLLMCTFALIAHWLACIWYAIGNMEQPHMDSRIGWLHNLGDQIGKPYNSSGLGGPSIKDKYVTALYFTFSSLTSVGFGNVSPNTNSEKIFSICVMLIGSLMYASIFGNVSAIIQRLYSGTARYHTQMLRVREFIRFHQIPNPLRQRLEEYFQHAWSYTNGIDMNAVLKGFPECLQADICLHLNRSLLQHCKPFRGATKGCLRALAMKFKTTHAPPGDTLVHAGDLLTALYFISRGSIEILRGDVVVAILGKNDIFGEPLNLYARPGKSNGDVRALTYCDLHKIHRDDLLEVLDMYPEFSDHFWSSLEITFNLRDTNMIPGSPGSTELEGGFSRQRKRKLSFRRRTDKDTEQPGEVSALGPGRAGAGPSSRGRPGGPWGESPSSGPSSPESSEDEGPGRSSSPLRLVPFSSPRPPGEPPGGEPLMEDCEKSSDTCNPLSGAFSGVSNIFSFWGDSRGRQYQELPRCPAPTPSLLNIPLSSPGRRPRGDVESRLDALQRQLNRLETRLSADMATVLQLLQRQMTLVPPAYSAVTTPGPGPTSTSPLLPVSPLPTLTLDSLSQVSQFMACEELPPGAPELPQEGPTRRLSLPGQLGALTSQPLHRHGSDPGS

Structure (SMILES) | hERG current change (%, negative = inhibition) at 10uM
Brc1ccc2c(c1)OCCOCCOCCOCCOCCOCCO2 | -70.8%
CCOC(=O)c1c(NC(=O)c2cccc(N3C(=O)CCC3=O)c2)sc2c1CCN(CC)C2.Cl | -31.5%
COc1ccc(CCNC(=O)COC(=O)c2cnc(C)cn2)cc1 | 11.3%
CCCSc1nc2cc(OC)c(OC)cc2c(=N)n1CCCN1CCOCC1 | -74.6%
Cc1ccc(/C=C/C(=O)N2CC(=O)Nc3ccccc32)o1 | -24.2%
Cc1c(C(=O)N2CCOCC2)[nH]c2ccc(OCc3ccccc3)cc12 | -13.2%
CCN1C(=C(C#N)C#N)C=Cc2cc(C)ccc21 | 15.7%
O=C(Nc1ncc(S(=O)(=O)c2ccc([N+](=O)[O-])cc2)s1)c1cccnc1 | -2.29%
COc1cccc(-c2nn(-c3ccc(C)cc3)cc2C(=O)N2CCN(C3CCS(=O)(=O)C3)CC2)c1 (stereo not shown) | -57%
CC1CCN(S(=O)(=O)c2ccc3c(c2)N(CC(=O)NCCCN2CCCC(C)C2)C(=O)CO3)CC1 (stereo not shown) | -8.35%
COc1ccc(N2CCN(CCNC(=O)CCNS(=O)(=O)c3cccs3)CC2)cc1 | -24.7%
OCCC1CN(Cc2cc(F)ccc2F)CCN1CCCc1ccccc1 (stereo not shown) | -70.3%
Cc1c(C)c2ccc(OC(C)C(=O)NCCCn3ccnc3)c(C)c2oc1=O (stereo not shown) | -6.05%
Br.CC(C)(C)C(=O)Cn1c(=N)n(Cc2ccccc2Cl)c2ccccc21 | -49.2%
COc1ccc(N(C)C(=O)c2cc3c(s2)-c2ccc(Cl)cc2S(=O)(=O)C3)c(OC)c1 | -58.5%
COc1ccc(-n2c(CN3CCN(Cc4ccccc4)CC3)nc3ccc([N+](=O)[O-])cc3c2=O)c(OC)c1 | -51.1%
CC(NCCC(Cc1ccccc1)c1ccco1)c1ccccc1 (stereo not shown) | -22%
Cn1c(=O)[nH]c(=O)c2c1nc(N1CCCC1)n2CCCSc1nc2ccccc2o1 | -25.4%
CN(Cc1cccc(Cl)c1Cl)c1ccc(S(=O)(=O)N2CCCCC2)cc1[N+](=O)[O-] | 5.82%
CCc1nn(CC(=O)NCCCN(CC)c2cccc(C)c2)c(=O)c2cc3occc3n12 | -16.3%
CCOc1cccc(CN2CCC(CCC(=O)NC3CC3)CC2)c1O | -70.3%
O=C(CNC(=O)c1ccc2c(c1)OCCO2)N/N=C/c1ccc(Cl)cc1 | 14.1%
CC[C@H]1OC(=O)[C@H](C)[C@@H](O[C@H]2C[C@@](C)(OC)[C@@H](O)[C@H](C)O2)[C@H](C)[C@@H](O[C@@H]2O[C@H](C)C[C@H](N(C)C)[C@H]2O)[C@](C)(O)C[C@@H](C)CN(C)[C@H](C)[C@@H](O)[C@]1(C)O | 1.55%

Structure (SMILES) | hERG current change (%, negative = inhibition) at 10uM
Cc1ccc(S(=O)(=O)N/N=C\c2cn(CC(N)=O)c3ccccc23)cc1C | 5.21%
O=C(c1ccc(F)cc1)C1CCN(C(=O)Nc2ccc(F)cc2)CC1 | -71.7%
O=C(O)CCCC(=O)Nc1ccc(Cl)cc1 | 21.6%
Cc1nn2c(NCCOCCO)c3c(nc2c1-c1ccccc1)CCCC3 | -74.2%
c1ccc(OCCCn2ccnc2)cc1 | 16.3%
COc1ccc(CN2CCN(CCCc3ccccc3)C(CCO)C2)cc1OC (stereo not shown) | -72.8%
O=C(NCc1ccc2c(c1)OCO2)C1CC(c2ccc(Cl)c(Cl)c2)=NO1 (stereo not shown) | 15%
NC(=O)C1(N2CCCCC2)CCN(C2CC(=O)N(Cc3ccc(N4CCCC4=O)cc3)C2=O)CC1 (stereo not shown) | 5.32%
Fc1ccc(-c2nc3c(-c4ccccc4)cnn3cc2CCN2CCOCC2)cc1 | -15.2%
COc1ccc(NC(=O)CN2CCN(c3ccccc3F)CC2)cc1 | -18.1%
Cc1ccc(N2CC(O)(c3cccs3)[N+]3=C2CCCC3)cc1.[Br-] (stereo not shown) | -32.3%
O=C(NC1CCCCC1)c1ccc(OC2CCN(Cc3ccccn3)CC2)cc1 | -16%
Cc1cc(C)nc(-n2nc(C)c(C3(O)C(=O)Nc4ccc(F)cc43)c2N)n1 (stereo not shown) | 3.79%
COC(=O)CCCC(=O)N1CCC(CO)(CCc2ccccc2)CC1 | -23.8%
Cc1ccc2cc3cc(C(=O)NC4CC4)oc3nc2c1 | 8.43%
O=C(c1ccccc1NS(=O)(=O)c1ccc(F)cc1)N1CCCCC1 | -4.35%
C/C(=N\NC(=O)COc1ccccc1-c1ccccc1)c1ccccn1 | -6.93%
Cc1cc(-c2ccccc2)n(-c2cc(N/N=C/c3ccccc3O)ncn2)n1 | -10.5%
CCC(=O)N1CCN(c2ccc(Cl)cc2NC(=O)c2cccc([N+](=O)[O-])c2)CC1 | -49.2%
COc1cc(C(CCN2CCCC(C)C2)c2c(OC)cc(OC)c3c(-c4ccccc4)cc(=O)oc23)cc(OC)c1OC (stereo not shown) | -38.7%
Cc1cc(OC(C)C(=O)NNC(=O)Nc2ccc(F)cc2F)cc(C)c1Cl (stereo not shown) | 22.3%
O=C(CN1CCN(CC(=O)c2ccc(F)cc2)CC1)Nc1ccccc1Cl | -68.9%
Cc1ccc(OCCC(=O)Nc2ccc(F)c(Cl)c2)cc1 | 5.65%
